Where a name gives a salt, the structure may show the parent alone.
System: thyroid hormone receptor (endogenous TRα and TRβ)
Set-up: species or system GH3-TRE-Luc (rat pituitary); GH3-TRE-Luc luciferase reporter, antagonist mode against 1 nM T3, loss of signal, qHTS
Conditions: read-out: Average AC50 (uM) GH3-TRE-Antag, antagonist mode, 1 nM T3, no GH3 cytotoxicity hit

| Structure (SMILES) | AC50 [µM] |
| --- | --- |
| Cc1cccc(C)c1Nc1ncccc1C(=O)O [Metanixin] | 28.2 |
| O=[N+]([O-])c1c(Cl)c(Cl)c(Cl)c(Cl)c1Cl [Pentachloronitrobenzene] | > 90 |
| Cc1oc(=O)oc1CN1CCN(c2cc3c(cc2F)c(=O)c(C(=O)O)c2n3C(C)S2)CC1 (stereo not drawn) [Prulifloxacin] | > 50 |
| CCOc1cc(N)c(Cl)cc1C(=O)NCC1CN(Cc2ccc(F)cc2)CCO1 (stereo not drawn) [Mosapride citrate] | 43.4 |
| COC(=O)[C@@H]1[C@H]2C[C@H]3c4[nH]c5ccccc5c4CCN3C[C@@H]2CC[C@@H]1O [Yohimbine] | 43.8 |
| NC1=NCC2c3ccccc3Cc3ccccc3N12 (stereo not drawn) [Epinastine hydrochloride] | 27.1 |
| C[C@]12CCC(=O)C=C1CC[C@@H]1[C@@H]2CC[C@@]2(C)[C@H]1CC[C@]2(O)C(=O)CO [Cortodoxone] | 21.8 |
| Cc1nc2ccccc2n1Cc1ccc(Cl)cc1 [Chlormidazole] | 5.9 |
| COc1ccc2c(c1)c1c3n2CCN(C)C3=NCC1 [Metralindole] | 28.1 |
| CC(C)OC(=S)S [Proxan-sodium] | > 90 |
| CC(O)(CS(=O)(=O)c1ccc(F)cc1)C(=O)Nc1ccc(C#N)c(C(F)(F)F)c1 (stereo not drawn) [Bicalutamide] | 35.3 |
| CCN(CC)C(=O)N[C@H]1C[C@@H]2c3cccc4[nH]cc(c34)C[C@H]2N(C)C1 [Terguride] | 22.1 |
| C#C[C@]1(O)CC[C@H]2[C@@H]3CCC4=CC(=O)CCC4=C3C=C[C@@]21CC [Gestrinone] | 24.3 |
| Oc1ccc2c(c1)-c1ccccc1C2 [3-Hydroxyfluorene] | 91.5 |
| C#CCC(Cc1cnc2nc(N)nc(N)c2n1)c1ccc(C(=O)N[C@@H](CCC(=O)O)C(=O)O)cc1 (stereo partly drawn) [Pralatrexate] | 0.687 |
| Oc1cc(Cl)cc(Cl)c1 [3,5-Dichlorophenol] | 54 |
| O=C(CCCCCCCCC#CI)Oc1ccccc1 [Phenyl 11-iodo-10-undecynoate] | 21.5 |
| CCCC1C(CC)=CC(CC)=CN1c1ccccc1 (stereo not drawn) [3,5-Diethyl-1-phenyl-2-propyl-1,2-dihydropyridine] | 53.9 |
| CCN(C(=O)c1cc(C)cc(OC[C@H](C)Nc2ccncc2)c1)C(C)C [GW473178E methyl benzene sulphonic acid] | 51.7 |
| CCCCCCCCCC/C=C/C1CC(=O)OC1=O (stereo not drawn) [3-(Dodecenyl)dihydro-2,5-furandione] | > 90 |

| Structure (SMILES) | AC50 [µM] |
| --- | --- |
| CC(C)(c1ccc(O)cc1)c1ccc(O)cc1 [BPA, bisphenol A] | 66.6 |
| CC(C)CCCCCCCCCCCCCCC(=O)O [Isooctadecanoic acid] | 16.3 |
| O=C(Nc1ccc(/C=C/c2ccc(NC(=O)c3cc(S(=O)(=O)O)c4cccnc4c3O)cc2S(=O)(=O)O)c(S(=O)(=O)O)c1)c1cc(S(=O)(=O)O)c2cccnc2c1O [Ubistatin A] | 27.4 |
| Cc1ccc(S(=O)(=O)NC2CCCCC2)cc1 [N-Cyclohexyl-4-methylbenzenesulfonamide] | > 90 |
| CCCCCOC(=O)COc1cc(N2C(=O)C3=C(CCCC3)C2=O)c(F)cc1Cl [Flumiclorac-pentyl] | 52.5 |
| CC(C(=O)O)c1ccc(-c2ccccc2)c(F)c1 (stereo not drawn) [Flurbiprofen] | > 20 |
| C/C(=C\c1csc(C)n1)[C@@H]1C[C@@H]2O[C@]2(C)CCC[C@H](C)[C@H](O)[C@@H](C)C(=O)C(C)(C)[C@@H](O)CC(=O)O1 [Epothilone B] | 0.0109 |
| C[C@]12CC[C@H](O)CC1=CC[C@@H]1[C@@H]2CC[C@]2(C)C(=O)CC[C@@H]12 [Dehydroepiandrosterone] | > 50 |
| OC(CCCN1CCCCC1)(c1ccccc1)c1ccccc1 [Diphenidol] | 19 |
| CC1(C)C2=CCCC(C)(C)[C@]23CC[C@H]1C3 [(-)-Isolongifolene] | 54.9 |
| CC[C@H]1OC(=O)[C@H](C)C(=O)[C@H](C)[C@@H](O[C@@H]2O[C@H](C)C[C@H](N(C)C)[C@H]2O)[C@](C)(OC)C[C@@H](C)C(=O)[C@H](C)[C@H]2N(CCCCn3cnc(-c4cccnc4)c3)C(=O)O[C@]12C [Telithromycin] | 22.2 |
| CCc1c2c(nc3ccc(OC(=O)N4CCC(N5CCCCC5)CC4)cc13)-c1cc3c(c(=O)n1C2)COC(=O)[C@]3(O)CC [Irinotecan hydrochloride] | 19.1 |
| CCCCCCCCCCCC(=O)O [Dodecanoic acid] | 68.4 |
| CC1(CO)CN(c2ccccc2)NC1=O (stereo not drawn) [4-(Hydroxymethyl)-4-methyl-1-phenylpyrazolidin-3-one] | 82.6 |
| O=C(Nc1ccccc1)c1ccccc1O [Salicylanilide] | 48.9 |
| CCCCCCCCCCCC(=O)N(C)CC(=O)O [N-Dodecanoyl-N-methylglycine] | > 90 |
| c1ccc2sc(SN(C3CCCCC3)C3CCCCC3)nc2c1 [N,N-Dicyclohexyl-2-benzothiazolesulfenamide] | 33.2 |
| CC(C)=CCC[C@](C)(O)[C@@H]1CC=C(C)CC1 [Levomenol] | 38 |
| O=C(O)c1cccc(-c2noc(-c3ccccc3F)n2)c1 [Ataluren] | 10.8 |

Reference: PMC6792352, “Limited Chemical Structural Diversity Found to Modulate Thyroid Hormone Receptor in the Tox21 Chemical Library” (Environmental Health Perspectives, 2019)
